Test results: the supplement of paper PMC11417369
Whole data set: some 25,000 sequences, median “ln(normalized median fluorescence intensity)” near 7.1, cut for the highest 2% near 10. The list comes from a sample in which the highest values are over-represented; it also holds similar and randomly drawn sequences.

system: PfSIP2 AP2 domain 1 (GST-tagged); assay: gcPBM binding intensity (ln(normalized median fluorescence intensity)); higher = stronger DNA binding
How it was run: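 An Agilent 4 × 180k array of primer-extended double-stranded 36-bp intergenic genomic probes, with negative controls, was incubated for 1 h with GST-tagged P. falciparum DNA-binding domains expressed in E. coli. Alexa488 anti-GST antibody detected bound protein, scanned at 488 nm. Binding intensity is the highest Masliner-normalised natural-log median intensity across replicate spots of either probe orientation.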

Compared with “TATTAACTCAATAGCGCACACTTTTAATATTTTATA [CACACA_site4973]”, “TAAATAGGAAAACCTATACACACTTTAAAAAAAATA [CACACA_site1621]” is lower in “gcPBM binding intensity (ln)” value: 7.33 for the first, 6.75 for the second.

Compared with “ATTATATCATCTAAAACATGCACACATATGTACTCT [TGCATGCA_site949]”, “TTATTTATGAGGGTGACACACAAAAGAGTGTTAAGA [CACACA_site277]” is lower in “gcPBM binding intensity (ln)” value: 7.12 for the first, 6.75 for the second.

Going from “ATACGAAAAAATAGACGTACTATGAAATAATAATTT [XGTACX_site8387]” to “GTCCTCATCCACTATGCACACAAAAAAGAAATACAC [CACACA_site9131]”, the “gcPBM binding intensity (ln)” value rises from 6.87 to 8.48.

Compared with “TGGGAAAAAATATATGCACACCCCCCAAAAAAAAAA [CACACA_site8696]”, “GGAAAAAATATATGCACACCCCCCAAAAAAAAAAAA [CACACA_site2222]” is lower in “gcPBM binding intensity (ln)” value: 10.8 for the first, 9.73 for the second.

Going from “AAAAAAAAAAAACACACACACACACCCAAATATATA [CACACA_site150]” to “ATAGTTTTATATAAATGTACAAATGATTTCAAATAG [XGTACX_site8236]”, the “gcPBM binding intensity (ln)” value falls from 7.14 to 7.08.

Compared with ATATATATATATTTCGTGCACTGATAATATTATTTT, “ATGATATATTTAATAGTGCACTAATTAAAATTATTA [GTGCAC_site9418]” is higher in “gcPBM binding intensity (ln)” value: 10.2 for the first, 11 for the second.

Going from “ATAATTAAAAATAATATATATATAATATGATATTAT [GTGCAC_negctrl_site194]” to ATATTTTATATAATAGTGCAAATAATATTAAATAAT, the “gcPBM binding intensity (ln)” value rises from 6.94 to 8.4.

Compared with AAAAAAAAAAAATACGTGCACTATGATATATTATAT, “TTATATTATTCGTGTGTGCACGATATTTCATAATTG [GTGCAC_site9767]” is lower in “gcPBM binding intensity (ln)” value: 10.3 for the first, 8.96 for the second.

Going from “ATATATATATTTATAGTGCATTTATATTAAAATATC [GTGCAC_site9818]” to “TTATAATATTAATGTGCACACAATTAAAATATTATA [CACACA_site2046]”, the “gcPBM binding intensity (ln)” value rises from 8.92 to 9.4.

First: TAAATATATATATATAGTACAATATAATTATGATAT [XGTACX_site258]
Second: ATTATTAAAATGATATGTACGCACATAATATACATA [XGTACX_site3236]
The “gcPBM binding intensity (ln)” value of the first is higher: 7.24 for the first, 7.06 for the second.

Compared with GTTATATTTAAAATAGTGCAATAAAAATAATAATAT, “ATAATTATATGATGAGTGCACAATAAAAATATCGTT [GTGCAC_site9920]” is higher in “gcPBM binding intensity (ln)” value: 8.42 for the first, 10.7 for the second.

Going from “TATATATATACTTAATGTACATATATATATATATAT [XGTACX_site3102]” to “CCCCTTAATTAAAGGAGTACTATTTGTGAATAATAT [XGTACX_site4715]”, the “gcPBM binding intensity (ln)” value falls from 9.75 to 7.47.

Going from “ATAATTCCATAAAATAGACACACGAATGTATAATAT [CACACA_site477]” to “AATAATGAAAAATCAAATAACCTAAATTACAACTGT [XGTACX_negctrl_site65]”, the “gcPBM binding intensity (ln)” value falls from 7 to 6.91.
